# Assay outcomes: PubChem BioAssay, National Center for Advancing Translational Sciences (NCATS)
# Shown are actives, neighbours in structure and some others; about 11% of the full set was active somewhere.
# JMJD2A Tudor: JMJD2A Tudor domain (human) inhibition. O75164. AlphaScreen JMJD2A-Tudor / H3K4me3 peptide binding. Potency, µM (series often up to 114 µM), usual class: inhibitors. 390,000 compounds, 4.4% hits. AID 504339; note: nearly all actives have a fitted effect of over 50% in size
# HP1b binding inh: HP1-beta chromodomain-methylated histone interaction inhibition | AlphaScreen HP1-beta / biotin-H3K9me3 peptide binding | Potency, µM (top dose mostly 114 µM), usual class: inhibitors | 390,000 compounds, 0.56% hits | AID 540317; note: nearly all actives have a fitted effect of over 70% in size
#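 Compound inhibition of the preformed complex between 50 nM HP1-beta and 50 nM biotinylated H3K9me3 peptide was read by AlphaScreen. Buffer was PBS pH 7.4 with 0.01% Tween-20. Incubations ran 30 min at room temperature, with 10 ug/mL donor/acceptor beads.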
# L3MBTL1 inh: blocks human L3MBTL1; Q9Y468; AlphaScreen L3MBTL1–H3K9me1 peptide binding; Potency, µM (top dose mostly 57.1 µM), usual class: inhibitors; 230,000 compounds, 0.66% hits; AID 485360; note: nearly all actives have a fitted effect of over 60% in size
#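 AlphaScreen assay: L3MBTL1 (50 nM final) was preincubated 30 min at room temperature with biotinylated H3(1-15)K9me1 peptide (75 nM final), then 30 min with library compounds; streptavidin donor and nickel chelate acceptor beads (10 ug/mL final) added, 30 min dark.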
# G9a block: G9a (human) methyltransferase inhibition; Potency, µM (doses to about 102 µM), usual class: inhibitors; Q96KQ7; G9a H3K9 monomethylation, AlphaScreen, 2 h; AID 504332; 350,000 compounds, 8.8% hits; note: nearly all actives have a fitted effect of over 75% in size
# Target sequence (Q96KQ7 913-1193 limits assumed): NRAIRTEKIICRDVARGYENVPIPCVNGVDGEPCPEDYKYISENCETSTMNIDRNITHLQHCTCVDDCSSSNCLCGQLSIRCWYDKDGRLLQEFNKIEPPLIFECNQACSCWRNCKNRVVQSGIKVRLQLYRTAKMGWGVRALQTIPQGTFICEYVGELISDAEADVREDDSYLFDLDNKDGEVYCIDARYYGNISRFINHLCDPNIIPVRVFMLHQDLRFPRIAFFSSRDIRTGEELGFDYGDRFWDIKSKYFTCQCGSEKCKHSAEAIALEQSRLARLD
#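 G9a (20 nM) was preincubated 15 min with compound, then reacted 2 h at room temperature with 500 nM biotin-H3K9 peptide and 20 µM SAM. Monomethyl-H3K9 detected by AlphaScreen using anti-H3K9me1 antibody.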
# BAZ2B block: inhibitors of human BAZ2B bromodomain; Q9UIF8; AlphaScreen BAZ2B-H3K14Ac peptide displacement; 360,000 compounds, 4.4% hits; Potency, µM (top dose mostly 114 µM), hits mostly inhibitors; note: nearly all actives have a fitted effect of over 60% in size
#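 Multi-concentration screen (max 110 uM) measuring displacement of acetylated histone H3 peptide from BAZ2B by AlphaScreen, using 50 nM protein, 50 nM peptide and 10 ug/mL streptavidin donor plus Ni-chelate acceptor beads.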
# PI5P4Ka inh: inhibitors of human PI5P4K alpha. AID 652105. PI5P4Kalpha enzyme, ADP-Glo luminescence, 60 min; active compounds read low. 330,000 compounds, 1.2% hits. max response, %; active = max response of -50% or lower; inconclusive = between -30% and -50%; inactive = -30% or higher; note: value at the top dose of about 77 µM
# Target sequence (P48426 whole entry, looked up): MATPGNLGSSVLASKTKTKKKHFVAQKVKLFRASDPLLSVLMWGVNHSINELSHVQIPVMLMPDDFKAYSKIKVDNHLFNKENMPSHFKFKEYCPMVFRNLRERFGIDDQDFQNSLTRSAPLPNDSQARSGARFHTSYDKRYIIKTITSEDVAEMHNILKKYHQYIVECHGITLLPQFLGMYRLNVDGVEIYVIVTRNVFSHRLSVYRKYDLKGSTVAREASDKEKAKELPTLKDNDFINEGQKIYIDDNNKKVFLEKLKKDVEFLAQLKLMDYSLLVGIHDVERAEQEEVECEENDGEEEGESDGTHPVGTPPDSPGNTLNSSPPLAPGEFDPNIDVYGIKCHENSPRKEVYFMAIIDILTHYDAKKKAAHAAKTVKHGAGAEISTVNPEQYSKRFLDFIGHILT
#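 ADP-Glo luminescence end-point read after a 60 min room-temperature kinase reaction of PI5P4Kalpha plus substrate, initiated with ATP at 5 microM final. Buffer: 0.038 M HEPES pH 7.4, EGTA, 0.1% CHAPS, 5% DMSO.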
# Hits are given with their value; - = inactive; ? = inconclusive; . = no result shown; [ ] = another dose, or the depositor's remark. Unless noted, calls come from the whole dose curve; as a rule, active = well fitted inhibition curve with a large enough effect; inconclusive = small, poorly fitted or top-dose-only effect; inactive = no such curve, though single readings can be large or run the other way.
SMILES,JMJD2A Tudor,HP1b binding inh,L3MBTL1 inh,G9a block,BAZ2B block,PI5P4Ka inh
O=C(O)c1cccc(-n2cccc2/C=C2\NC(=O)N(Cc3ccc(F)cc3)C2=O)c1,56µM,79µM,?,22µM,50µM,?
COc1ccc(Cl)cc1NC(=O)NN1CCN(C)CC1,-,-,.,50µM,50µM,-
Cc1ccc2nc(CSc3nnc(-c4ccncc4)n3C)cc(=O)n2c1,-,-,-,39.8µM,-,-
O=C(CSCc1ccccc1)N=Nc1c(O)[nH]c2ccccc12,-,-,-,-,-,-
CCn1c(SCC(=O)Nc2ccc(N(C)C)cc2)nnc1C1CC1,-,-,.,40µM,-,-
COc1ccc(OC)c(NC(=O)CSc2nnc(Cc3cccn3C)n2-c2ccc(F)cc2)c1,-,-,-,?,50µM,-
COc1cccc(/C=N/N2CCN(c3ccccc3OC)CC2)c1,45µM,-,-,?,?,.
CC(=O)Nc1cc(NC(C)=O)cc(-c2nc3ccccc3[nH]2)c1,-,?,-,-,50µM,-
CCOC(=O)c1ccc(S(=O)(=O)n2c(CN3CCCCC3)nc3ccccc32)cc1,-,-,-,50.1µM,-,-
CCOC(=O)C1=C(O)/C(=C/c2ccc(OCC(=O)O)c(OCC)c2)SC1=Nc1ccc(C)cc1,-,-,-,45µM,-,-
O=C(CSc1ccc(-c2cccnc2)nn1)c1ccc([N+](=O)[O-])cc1,-,-,.,22µM,-,?
COc1ccc(S(=O)(=O)c2cc(NS(=O)(=O)c3ccc(Cl)cc3)c(C)c(C)c2O)cc1,-,-,.,-,-,.
CC(Nc1ccc(N2CCOCC2)cc1)C(=O)N1c2ccccc2CC1C (stereo not given),?,-,-,.,35µM,-
Cc1cc(NC(=O)CCc2nc3cccnc3n2-c2ccccc2)ccc1Br,-,-,.,?,-,.
O=C(O)c1cc(-c2ccc(/C=N/N3C(=O)C4C5C=CC(C6CC56)C4C3=O)o2)ccc1Cl (stereo not given),-[11.4 µM],-,?,45µM,79µM,-
COC(=O)c1cccc(N2C(=O)c3cccnc3C2=O)c1,44.7µM,-,?,?,-,-
COc1cccc(C(=O)Nc2ccccc2-c2nnc(-c3ccc(C(C)(C)C)cc3)o2)c1,-,-,.,-,-,.
CCOC(=O)c1cc(C#N)c(SCC(=O)c2cc(C#N)c(SC)nc2C)nc1C,-,-,-,45µM,-,.
CCOC(=O)CCNCc1ccc(OC)c(OC)c1,-[11.4 µM],-,-,-[12.7 µM],-,-
N#Cc1c(-c2ccc(Cl)cc2)no[n+]1[O-],-,.,.,.,.,.
Cc1ccc(C)c(S(=O)(=O)c2cn(Cc3ccccc3)c3cc(N4CCCC4)c(F)cc3c2=O)c1,-,-,.,-,-,.
CCn1c(-c2cc(Cl)ccc2OC)n[nH]c1=S,7.1µM,-,.,5.6µM,-,-
O=C(N/N=C/c1ccc(O)c(O)c1)c1cccc(S(=O)(=O)N2CCCC2)c1,7.9µM,-,-,40µM,-,-
O=C(Cc1c(O)c2ccccc2[nH]c1=O)NCc1cccc(F)c1,-,-,-,-,-,.
CCCCc1nn2c(=O)cc(COC(=O)c3ccccc3C)nc2s1,-,-,.,-,-,.
SMILES,JMJD2A Tudor,HP1b binding inh,L3MBTL1 inh,G9a block,BAZ2B block,PI5P4Ka inh
CCN(CC)S(=O)(=O)c1ccc(NC(=O)c2c(C)oc3ncnc(N4CCOCC4)c23)cc1,-,-,.,-,-,.
CC(=O)c1sc(Nc2ccccc2)nc1C,.,.,.,.,.,-
c1ccc(Nc2ncnc3[nH]ncc23)cc1,-,-,.,50µM,-,-
Oc1ccc(/C=N/NC2=NCCCCC2)cc1,-,-,.,40µM,-,.
CC(C)(C)c1ccc(Cn2nnc3c(=O)[nH]c(C4CCN(C(=O)c5ccco5)CC4)nc32)cc1,79.4µM,-,.,?,?,-
CCN(CC)C(=O)CN(C)S(=O)(=O)c1cccc2nsnc12,-,-,-,-,-,.
Cc1ccccc1OCC(=O)Nc1ccc(S(=O)(=O)Nc2ncccn2)cc1,-,-,.,?,-,.
N#C/C(=C(/O)COC(=O)c1ccc(Cl)c(S(=O)(=O)N2CCOCC2)c1)c1nc2ccccc2[nH]1,-,-,-,-,-,-
O=S(=O)(c1ccc(F)cc1F)N1CCN(c2nc(-c3cccs3)nc3ccccc23)CC1,-,-,.,.,.,.
O=C1/C(=C\c2ccco2)CCC/C1=C\c1ccco1,45µM,45µM,3.5µM,?,45µM,?
CCOC(=O)C1=C(C)N=c2s/c(=C\c3ccc(C(=O)O)cc3)c(=O)n2C1c1ccc(F)cc1 (stereo not given),?,-,.,79µM,?,-
COc1cccc(C(=O)NCCS(=O)(=O)NC2CCCC2)c1,-,-,-,32µM,-,-
O=C(O)c1ccccc1NC(=O)C1CCCO1 (stereo not given),-,-,.,-,-,.
Nc1c(-c2ccccc2)sc2ccc3ccccc3[n+]12,-,-,.,1µM,-,-
CC1=NNC(=O)/C1=C\c1cn(-c2ccccc2)nc1-c1ccc(F)cc1,-,-,-,10µM,-,-
CCOC(=O)c1ccccc1NC1(c2ccc(OC)cc2)C(=O)c2ccccc2C1=O,-,-,.,?,-,.
Cc1nc(Cl)sc1C(=O)Nc1cccc(C(F)(F)F)c1,-,-,.,.,.,-
O=C(OCC#CCSc1nnc(-c2cccc3ccccc23)o1)c1ccc(Cl)c(C(F)(F)F)c1,-,.,.,.,.,.
Cc1nc2ncccn2c1-c1csc(Nc2ccc(S(N)(=O)=O)cc2)n1,-,-,-,.,-,-
O=C1CC(=C(c2ccccc2)c2ccccc2)C(=O)N1CCCN1CCN(c2cccc(Cl)c2)CC1,?,-,?,?,-,-
O=S(=O)(c1cccc2nsnc12)N1CCc2ccccc21,?,-,-,?,70.8µM,.
CCCCOC(=O)/C=C\C(=O)NC(N)=O,-,-,-,44.7µM,-,-
O=C(CCc1ccccc1)Nc1ccc(N2CCCCC2)cc1,-,-,-,8.91µM,-,-
COc1ccc(OC)c(NC(=O)c2nc(SCc3ccccc3F)ncc2Cl)c1,-,-,.,-,-,.
NC(=O)CSc1nnc2ccc(-c3ccc(Cl)cc3)nn12,-,-,-,50µM,89µM,-
SMILES,JMJD2A Tudor,HP1b binding inh,L3MBTL1 inh,G9a block,BAZ2B block,PI5P4Ka inh
CCCCNCCOCCOc1ccc(C)cc1[N+](=O)[O-],2.8µM,?,-,18µM,?,.
Cc1ccccc1OCCCCCn1ccnc1,?,-,-,-,-,.
CC(=O)Nc1ccc(NC(=O)CSc2nccn2Cc2ccc(Cl)cc2)cc1,-,-,.,-,?,-
Cc1ccc(C)c(N=Cc2ccc(-c3ccc([N+](=O)[O-])cc3)o2)c1,56µM,?,-,35µM,?,-
CCN(CC)CCNC(=O)c1cc2ccccc2nc1Cl,35.5µM,-,.,?,79.4µM,-
O=C(COc1ccc(F)cc1)Nc1ccc(C(=O)OCc2cc(=O)n3nc(C4CC4)sc3n2)cc1,-,-,.,-,-,.
